Source: PubChem (several laboratories)
ZTA DNA inh: blocks Epstein-Barr virus ZTA, an EBNA-1 counter-screen; P03206; ZTA-DNA binding, fluorescence polarization; inhibition, % at 11 µM; 320,000 compounds, 0.15% hits; AID 2234; in the data active = inhibition above about 33%
EBNA-1 inhibitor: blocks EBNA-1 binding to DNA; EBNA-1 DNA binding, fluorescence polarization; inhibition, % at 14.8 µM; 300,000 compounds, 0.34% hits; AID 1950; in the data active = inhibition above about 28%
LANA-H2B inh: blocks KSHV LANA binding to histone H2A/H2B; 320,000 compounds, 0.6% hits; inhibition, % (no concentration beside the values); Q9QR71; AID 2629; cell-free LANA-H2A/H2B peptide, fluorescence polarization; in the data active = inhibition mostly above about 10%, no sharp cut-off; inactive = mostly below about 6.7%
LYPLA1 inh: counter-screen for PME1 inhibitors: inhibitors of human LYPLA1. O75608. recombinant LYPLA1, FP-Rh probe fluorescence polarization. inhibition, % at 5.9 µM. 320,000 compounds, 0.16% hits;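 active = inhibition above the mean of all tested compounds plus 3 SD, set per campaign, cut at about 14% in these data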;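 note: inhibitors block serine hydrolase probe labeling of LYPLA1 so polarization falls; 0% = enzyme with DMSO and 100% = wells lacking LYPLA1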
Target sequence (O75608 whole entry, looked up): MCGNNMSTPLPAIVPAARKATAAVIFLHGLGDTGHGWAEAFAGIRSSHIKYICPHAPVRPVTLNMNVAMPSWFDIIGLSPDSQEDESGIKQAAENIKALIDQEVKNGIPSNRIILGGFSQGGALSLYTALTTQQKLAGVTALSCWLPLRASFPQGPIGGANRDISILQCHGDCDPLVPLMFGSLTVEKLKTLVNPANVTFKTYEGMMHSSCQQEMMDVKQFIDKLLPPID
LYPLA2 counter: LYPLA2 (human) inhibition in PME1 counter-screen | AID 2177 | 320,000 compounds, 0.38% hits | inhibition, % at 5.9 µM | recombinant LYPLA2, FP-Rh probe fluorescence polarization;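 active = inhibition above the screen-wide mean plus 3 SD, limit set per campaign, cut at about 26% in these data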;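 note: 0% = LYPLA2 with DMSO and 100% = wells lacking LYPLA2 enzyme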
Starred values were filed as active, the others as inactive; x = no result shown; + = active, no number. Only some compounds are listed: those with a hit (about 1.4% of all), similar ones and a draw of the others.

SMILES	ZTA DNA inh	EBNA-1 inhibitor	LANA-H2B inh	LYPLA1 inh	LYPLA2 counter
CCCc1ccc(S(=O)(=O)N(C)S(=O)(=O)c2ccc(F)cc2)cc1	-1	-3	4	0	4
COC(=O)c1ccc(OCC(O)CNCC(c2ccc(OC)cc2)N(C)C)c(OC)c1 (stereo unspecified)	8	-13	1	-3	0
CC(C(=O)Nc1ncn[nH]1)N1C(=O)c2ccccc2C1=O (stereo unspecified)	-8	-17	17*	-6	-3
CCN1C/C(=C/c2cccs2)c2nc3ccccc3c(C(=O)O)c2C1	-16	0	11*	0	0
COc1ccc(C(C(=O)NCc2ccc(F)cc2)N(C(=O)c2csnn2)C2CC2)cc1 (stereo unspecified)	5	7	4	5	16
CC(Oc1ccc(-c2ccccc2)cc1)C(=O)N/N=C/c1cccnc1 (stereo unspecified)	-10	-1	-4	1	-2
O=C(Cc1ccc(Cl)cc1)NNc1c(F)c(F)cc(F)c1F	0	-2	27*	1	-1
Cc1cc(C(=O)N/N=C/c2ccc(-c3cccc(Cl)c3Cl)o2)n[nH]1	12	13	1	-7	-12
CC1OC(OCC2OC(Oc3c(-c4ccc(O)cc4)oc4cc(O)cc(O)c4c3=O)C(O)C(O)C2O)C(O)C(O)C1O (stereo unspecified)	0	-2	+	2	2
CC(=O)Nc1cccc(NC(=O)CS(=O)(=O)c2cn(CC(=O)N(C(C)C)C(C)C)c3ccccc23)c1	10	2	-3	-3	1
CCN(C[C@H]1N[C@@](Cc2ccccc2)(C(=O)OC)[C@H]2C(=O)N(C)C(=O)[C@@H]12)C(=O)COC	x	x	-147	x	x
Cc1ccc(NC(=O)c2noc3c2CCCCC3)cc1	-13	-8	8.5*	3	4
Cc1cc(NC(=O)c2cc(-c3ccco3)on2)nn1Cc1ccc(Cl)cc1	-5	-8	15*	-12	-25
Cc1cc(C)n(CC(O)Cn2c3ccc(Br)cc3c3cc(Br)ccc32)c(=O)n1 (stereo unspecified)	5	6	15*	-16	-20
O=c1[nH][nH]c(=O)c2cc([N+](=O)[O-])ccc12	14	x	40*	-2	-1
COc1ccc(C(=O)N2CCOC2CNC(=O)C(=O)NCc2ccco2)cc1 (stereo unspecified)	10	-9	+	7	6
C=CC[C@@H](CC(=O)NCCO)C(=O)N[C@H](COC(=O)[C@@H](CC=C)Cc1ccc(F)cc1)Cc1c[nH]c2ccccc12	x	x	+	x	x
COc1ccc(-n2c(C)cc(C(=O)COc3ccc(C)nc3[N+](=O)[O-])c2C)cc1	3	-7	0	5	26*
COc1cc(OC)cc(C(=O)Nc2ccc(N3CCN(C(=O)c4cccs4)CC3)cc2)c1	-5	-6	-2	1	1
C[C@]12CC[C@@H]3c4ccc(O)cc4CC[C@H]3[C@@H]1CC[C@@H]2O	15	-1	-1	2	5
CCC(C)Nc1nc(-c2c[nH]c3ccccc23)cs1 (stereo unspecified)	55*	19	0	-14	-16
CC[C@@]1(C(=O)OC)N[C@H](CN(C)C(=O)Nc2ccc(OC)cc2)[C@@H]2C(=O)N(Cc3ccccc3)C(=O)[C@@H]21	x	x	+	x	x
Cc1nn(-c2ccc(Cl)cc2)c2[nH]c(=O)c(CNCc3ccc4c(c3)OCO4)cc12	-12	1	24*	1	-5
CN(Cc1ccccc1OCCO)CC1CCCN(CCc2ccc(Cl)cc2)C1 (stereo unspecified)	-6	-8	-6	0	-2
COC(=O)CC1=C(C(=O)OC)C(c2cc(OC)c(OC)cc2OC)C(C#N)=C(N)O1 (stereo unspecified)	-13	-6	14*	-1	-2
SMILES	ZTA DNA inh	EBNA-1 inhibitor	LANA-H2B inh	LYPLA1 inh	LYPLA2 counter
Cc1oc(-c2cccs2)nc1CN1CCC(CO)(CCOc2ccccc2)CC1	1	5	13*	2	-4
COC(=O)[C@]1(C)N[C@H](CN(C)C(=O)Nc2ccc(C)cc2)[C@@H]2C(=O)N(Cc3ccccc3)C(=O)[C@@H]21	x	x	-1	x	x
CC(=O)N1c2ccccc2C(C)(c2ccccc2)CC1(C)C (stereo unspecified)	5	0	0	-5	-1
CC[C@]12c3[nH]c4ccccc4c3CCN1C(=O)C(CC(=O)NC/C=C(\C)CCC=C(C)C)C[C@@H]2C(=O)N1CCN(C(=O)c2ccco2)CC1 (stereo partly specified)	x	x	+	x	x
C=CCn1c(SCCC)nc(O)cc1=O	-5	-5	16*	0	9
CCc1ccccc1NC(=O)CN1CCN(C(=O)CNC(=O)c2ccccc2F)CC1	-5	x	+	-2	-1
C/C(=N\NC(=O)c1ccc(Br)cc1)C1C(=O)c2ccccc2C1=O	6	9	-5	18*	1
